Results: PubChem BioAssay (NCATS)
Records with an inconclusive call do not appear. Calls of active or inactive are those of the source. The call rests on the fitted dose curve; in most records, active means well fitted cell-killing curve with a large enough effect; inconclusive means small, poorly fitted or top-dose-only effect; inactive means no such curve, though single readings can be large or run the other way. Numbered stars: 1 amine (or outer) side, 2 acyl side, 3 side chain; on linkers, the order of the positions; unused ones are H or OH. Bridge positions count the residues as written; N and C are the ends. Square brackets hold non-standard residues; d marks the D form. Peptide text beside a SMILES is read from it. I, II: the chains in the order shown. Actinocin(9to1) = Cc1c2oc3c(C)ccc(C(=O)[*:1])c3nc-2c(C(=O)[*:2])c(N)c1=O; NMeV = CN[C@H](C(=O)O)C(C)C; Sar = CNCC(=O)O
Potency means the concentration at half of the fitted maximal effect.

Test: qHTS of pediatric cancer cell lines to identify multiple opportunities for drug repurposing: Confirmatory screen for Rh41 cells (AID 1347123);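 further: 48 h compound exposure; nearly all actives have a fitted effect of over 60% in size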
Conditions: Rh41 rhabdomyosarcoma cells, viability/cytotoxicity qHTS; series mostly up to 45.9 µM; activity change, negative = cytotoxic: at the top concentration
Source text: Drug repurposing or repositioning has been offered as a strategy for drug development in oncology programs. This approach has special potential for childhood cancers and other rare or orphan diseases, where the expected return on new drug development has been a disincentive to pharmaceuticals.
In this project we exploit the poly-pharmacology of drugs to discover new indications via phenotypic screening of a panel of 19 well-characterized cell lines derived from solid tumors seen in children and adolescents. The goal is to identify approved drugs with previously unrecognized anticancer properties that has the potential to reveal new mechanisms and biological processes involved in carcinogenesis or drug resistance. We employed a titration-based paradigm (quantitative high-throughput screening or qHTS), where all compounds were tested at multiple concentrations for their effect on cell viability. Concentration-response curves (CRCs) were derived directly from the primary screen, and both potency and efficacy values were used to identify compounds with robust bioactivity profiles. We screened the NIH Chemical Genomics Center (NCGC) Pharmaceutical Collection (NPC) and Mechanism Interrogation Plate (MIPE) small molecule collections of approved and investigational compounds against these cell lines; and measured metabolically active cells after 48 hours of compound treatment as a proxy for cell viability.
Assay Submitter: Nathalia J. Martinez, National Center for Advancing Translational Sciences, National Institutes of Health, Rockville, MD, USA; email: natalia.martinez@nih.gov
[1] Shen, M et al. Quantitative high-throughput phenotypic screening of pediatric cancer cell lines identifies multiple opportunities for drug repurposing. Oncotarget 2017 Dec 19;9(4):4758-4772. PMID 29435139.
The cells were obtained from University of North Carolina (UNC), Pediatric Preclinical Testing Program (PPT), and Coriell Institute (CI).
qHTS cell viability assay:
Cells were assayed in growth media at a density of 500-1,000 cells/well. Five microliters of cells were dispensed into 1,536-well, white, solid-bottom, TC-treated plates (Greiner Bio One) using a multidrop dispenser and incubated at 37 degrees C, 5% CO2, under a humidified atmosphere for 5 hours. Twenty-three nanoliters of compounds and controls (neutral control DMSO or positive control bortezomib at final concentration of 2.3 µM) were subsequently transferred by Kalypsys pintool. For primary screens, the MIPE collection was tested at 11-point dilutions (final concentrations range from 0.78 nM to 46 µM) and the NPC collection at 8-point dilutions (final concentrations range from 0.59 nM to 46 µM). Compounds tested in follow-up screens were assayed at 11-point dilutions. Cells were incubated for 48 hours, followed by addition of 3 µL of CellTiter-Glo (Promega). After a 15 min incubation at room temperature, samples were analyzed for luminescence intensity using a ViewLux High-throughput CCD imager equipped with clear filters.
For `OC[C@H]1O[C@@H](n2cnc3c(=S)nc[nH]c32)[C@H](O)[C@@H]1O`, the Potency was 10.4 µM (active).
With `C[C@]12C=CC(=O)C=C1CC[C@@H]1[C@@H]2[C@@H](O)C[C@@]2(C)[C@H]1CC[C@]2(O)C(=O)CO` the “activity change, negative = cytotoxic” value was -9.18% (inactive).
In the case of `CN(C)C(=S)SC(=S)N(C)C`, the Potency is reported as 1.31 µM (active).
In the case of `NC(CO)(CO)CO`, the “activity change, negative = cytotoxic” value is reported as 0% (inactive).
In the case of `CCC(C(=O)OCCN(CC)CC)c1ccccc1` (stereo unspecified), the “activity change, negative = cytotoxic” value is reported as 14% (inactive).
In the case of `C[C@]12CCC(=O)C=C1CC[C@H]1[C@@H]3CC[C@](O)(C(=O)CO)[C@@]3(C)C[C@H](O)[C@@]12F`, the “activity change, negative = cytotoxic” value is reported as -21.9% (inactive).
In the case of `COc1c(C)c2c(c(O)c1C/C=C(\C)CCC(=O)O)C(=O)OC2`, the Potency is reported as 1.17 µM (active).
With `CC(=O)OCC(=O)[C@@]12OC(C)(C)O[C@@H]1C[C@H]1[C@@H]3C[C@H](F)C4=CC(=O)C=C[C@]4(C)[C@@]3(F)[C@@H](O)C[C@@]12C` the “activity change, negative = cytotoxic” value was -0.178% (inactive).
In the case of `COCc1c(C(C)C)nc(C(C)C)c(/C=C/[C@@H](O)C[C@@H](O)CC(=O)O)c1-c1ccc(F)cc1`, the Potency is reported as 2.33 µM (active).
In the case of `O=C(CCCN1CCC(O)(c2ccc(Br)cc2)CC1)c1ccc(F)cc1`, the Potency is reported as 18.5 µM (active).
In the case of `C[C@@H]1CN(CCCn2c3ccccc3c3ccccc32)C[C@H](C)N1`, the Potency is reported as 16.5 µM (active).
With `C[n+]1c2cc(N)ccc2cc2ccc(N)cc21` (tested in a mixture with another compound) the Potency was 5.22 µM (active).
For `CC(=O)OCC(=O)[C@@]1(O)CC[C@H]2[C@@H]3CCC4=CC(=O)C=C[C@]4(C)[C@H]3[C@@H](O)C[C@@]21C`, the “activity change, negative = cytotoxic” value was -9.48% (inactive).
In the case of `C[C@@H]1C[C@H]2[C@@H]3C[C@H](F)C4=CC(=O)C(Cl)=C[C@]4(C)[C@@]3(F)[C@@H](O)C[C@]2(C)[C@@]1(O)C(=O)CO`, the “activity change, negative = cytotoxic” value is reported as -22.6% (inactive).
For `CCCCC(CC)CN=C(N)NC(N)=NCCCCCCN=C(N)NC(N)=NCC(CC)CCCC` (stereo unspecified), the Potency was 7.37 µM (active).
With `CC(=O)Oc1ccc2c(c1)CC[C@@H]1[C@@H]2CC[C@]2(C)[C@@H](O)CC[C@@H]12` the “activity change, negative = cytotoxic” value was -27.4% (inactive).
With `CN(C)/N=N/c1nc[nH]c1C(N)=O` the “activity change, negative = cytotoxic” value was 12.1% (inactive).
In the case of `CC1(C)O[C@@H]2C[C@H]3[C@@H]4C[C@H](F)C5=CC(=O)CC[C@]5(C)[C@H]4[C@@H](O)C[C@]3(C)[C@]2(C(=O)CO)O1`, the “activity change, negative = cytotoxic” value is reported as -21.4% (inactive).
In the case of `COc1cccc2c1C(=O)c1c(O)c3c(c(O)c1C2=O)C[C@@](O)(C(=O)CO)C[C@@H]3O[C@H]1C[C@H](N)[C@H](O)[C@H](C)O1`, the Potency is reported as 1.47 µM (active).
With `CC(=O)[C@H]1CC[C@H]2[C@@H]3C[C@H](C)C4=CC(=O)CC[C@]4(C)[C@H]3[C@@H](O)C[C@]12C` the Potency was 10.4 µM (active).
In the case of `CC(C)(C(=O)c1cccnc1)c1cccnc1`, the “activity change, negative = cytotoxic” value is reported as 6.29% (inactive).
In the case of `NC(=O)CC[C@@H]1NC(=O)[C@H](Cc2ccccc2)NC(=O)[C@H](Cc2ccc(O)cc2)NC(=O)CCSSC[C@@H](C(=O)N2CCC[C@H]2C(=O)N[C@@H](CCCN=C(N)N)C(=O)NCC(N)=O)NC(=O)[C@H](CC(N)=O)NC1=O`, the “activity change, negative = cytotoxic” value is reported as -0.484% (inactive).
For `CCOc1ccc2nc3cc(N)ccc3c(N)c2c1`, the Potency was 14.7 µM (active).
With `Cc1c2oc3c(C)ccc(C(=O)N[C@@H]4C(=O)N[C@H](C(C)C)C(=O)N5CCC[C@H]5C(=O)N(C)CC(=O)N(C)[C@@H](C(C)C)C(=O)O[C@@H]4C)c3nc-2c(C(=O)N[C@@H]2C(=O)N[C@H](C(C)C)C(=O)N3CCC[C@H]3C(=O)N(C)CC(=O)N(C)[C@@H](C(C)C)C(=O)O[C@@H]2C)c(N)c1=O` (I: T[dV]P[Sar][NMeV] / II: T[dV]P[Sar][NMeV]; ester I:1-I:C, II:1-II:C; linker I:N-II:N via Actinocin(9to1)) the Potency was 0.0147 µM (active).
For `COc1cc(C=C2CCC/C(=C\c3ccc(O)c(OC)c3)C2=O)ccc1O`, the Potency was 14.7 µM (active).
For `CC(=O)Oc1ccc(C(c2ccc(OC(C)=O)cc2)c2ccccn2)cc1`, the “activity change, negative = cytotoxic” value was -19.9% (inactive).
